MEKK2 mut-MEK5: signal of MEK5 binding to mutant human MEKK2 PB1 domain; percent response, % at 10 µM; bead flow cytometry, Alexa488-MEK5 binding to MEKK2 mutant; 290,000 tested, 0.35% active; AID 1530; in the data active = percent response above about 24%, passing the limit was not always enough
MEKK3 PB1 HTS: modulators (inhibitors or enhancers) of MEK5 binding to human MEKK3 PB1 domain. bead-based flow cytometry, Alexa488-MEK5 binding to MEKK3; actives lie on both sides; 0 = blocked by unlabeled MEK5, 100 = vehicle. binding response (% of control), % at 10 µM. 290,000 tested, 1.4% active. AID 1529;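 active = binding response more than 3 SD above or below the average of its plate-row segment, actives on both sides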;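 also: Alexa488 bead fluorescence after subtracting the streptavidin-only scavenger bead signal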
Rce1 inh: yeast Ras-converting enzyme inhibition; Q03530; yeast membranes, quenched prenylated peptide cleavage fluorescence; calls only; 290,000 tested, 0.27% active; AID 2563;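 active = fall in fluorescence gain of 50% or more versus controls, with final raw signal at or below 3038400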
Target sequence (Q03530 whole entry, looked up): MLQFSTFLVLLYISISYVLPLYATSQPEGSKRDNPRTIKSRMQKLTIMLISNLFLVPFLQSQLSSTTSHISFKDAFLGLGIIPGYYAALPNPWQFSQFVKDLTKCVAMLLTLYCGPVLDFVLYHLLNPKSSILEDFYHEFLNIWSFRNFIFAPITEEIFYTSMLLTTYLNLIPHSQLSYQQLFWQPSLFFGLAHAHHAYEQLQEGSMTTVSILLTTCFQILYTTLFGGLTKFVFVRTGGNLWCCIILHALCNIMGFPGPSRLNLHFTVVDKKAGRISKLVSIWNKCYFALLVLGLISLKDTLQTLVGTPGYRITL
UBC13 polyUb: human UBC13 polyubiquitination inhibition | 330,000 tested, 0.47% active | AID 485273 | UBC13 polyubiquitin chain formation, TR-FRET | inhibition, % at 20 µM; in the data active = inhibition above about 45%, passing the limit was not always enough
MEKK2 WT-MEK5: raises or lowers MEK5 binding to wildtype human MEKK2 PB1 domain. bead flow cytometry, Alexa488-MEK5 binding to MEKK2 WT; actives lie on both sides. AID 1531. binding response (% of control), % at 10 µM. 290,000 tested, 1.1% active; in the data active = binding response below about 67% or above about 130%
MEKK2wt confirm: raises or lowers MEK5 binding to wildtype human MEKK2, retest | shares compounds with MEKK3 PB1 HTS | bead flow cytometry, Alexa488-MEK5 binding to MEKK2 WT; actives lie on both sides | binding response (% of control), % at 10 µM | 5,900 tested, 2.4% active | AID 1892; in the data active = binding response below about 16% or above about 210%; inactive = in between
MEKK2mut confirm: signal of MEK5 binding to mutant human MEKK2, retest; shares compounds with MEKK3 PB1 HTS; bead flow cytometry, Alexa488-MEK5 binding to MEKK2 mutant; percent response, % at 10 µM; 5,900 tested, 2% active; AID 1893; in the data active = percent response mostly above about 71%, no sharp cut-off; inactive = mostly below about 38%;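 also: higher means compound restores mutant binding toward wildtype level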
MEKK3 confirm: confirmation of inhibitors of MEK5 binding to human MEKK3; shares compounds with MEKK3 PB1 HTS; bead flow cytometry, Alexa488-MEK5 binding to MEKK3; active compounds read low; binding response (% of control), % at 10 µM; 5,900 tested, 1.8% active;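 active = binding response below 72% of control, or above a set upper limit, though filed actives all read lower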;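 also: lower values mean stronger disruption of MEK5 binding to MEKK3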
Casp3 counter: caspase-3 inhibition (UBC13 counter-screen); Recombinant caspase-3, Caspase-Glo 3/7 luminescence, 60 min; inhibition, % at 20 µM; AID 488856; shares compounds with UBC13 polyUb; 1,400 tested, 4% active;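 active = mean inhibition across replicates above about 26%, limit read from the data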
Target sequence (P42574 whole entry, looked up): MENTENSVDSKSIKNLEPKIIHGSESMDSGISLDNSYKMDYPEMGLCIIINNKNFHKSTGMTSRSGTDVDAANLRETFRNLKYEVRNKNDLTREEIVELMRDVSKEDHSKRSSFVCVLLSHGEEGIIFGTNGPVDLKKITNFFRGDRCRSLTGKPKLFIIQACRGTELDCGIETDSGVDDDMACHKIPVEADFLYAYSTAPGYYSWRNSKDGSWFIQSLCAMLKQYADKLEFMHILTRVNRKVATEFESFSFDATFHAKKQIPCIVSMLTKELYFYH
UBC13 confirm: confirmation of human UBC13 polyubiquitin inhibitors. UBC13 polyubiquitination, TR-FRET, biochemical. shares compounds with UBC13 polyUb. inhibition, % at 10 µM. 1,400 tested, 68% active; in the data active = inhibition above about 45%
Of the large screens only hits and unclear results are named; the others gave an inactive call (follow-up assays come after a bar, where shown); [ ] = dose if it differs, or a comment. This is a sample that favours compounds with a hit; in the whole collection about 2.5% have one here.

CCOc1ccc(C(=O)C[n+]2cccc3cc(C)ccc32)cc1	none
CC1CCCCN1C(=O)CSc1nc2c(c(=O)n(C)c(=O)n2C)n1C (stereo unspecified)	none (no result: Rce1 inh)
CCC(C)(C)c1ccc(OCCCC[n+]2ccc(C)cc2)c(C(C)(C)CC)c1	MEKK2 mut-MEK5 56, UBC13 polyUb 69, MEKK2 WT-MEK5 189 | MEKK2wt confirm inactive | MEKK2mut confirm inactive | MEKK3 confirm inactive | Casp3 counter inactive | UBC13 confirm 99
CCCCCCCCNC(C)C(O)c1ccc(SC(C)C)cc1 (stereo unspecified)	MEKK2 mut-MEK5 48, Rce1 inh active, UBC13 polyUb 71, MEKK2 WT-MEK5 142 | MEKK2wt confirm inactive | MEKK2mut confirm inactive | MEKK3 confirm inactive | Casp3 counter inactive | UBC13 confirm 75
CCN1CCN(Cc2ccc(NC(=O)c3ccc(C)c(NC(=O)c4cc(-c5ccc(Br)cc5)n[nH]4)c3)cc2C(F)(F)F)CC1	MEKK2 mut-MEK5 75, UBC13 polyUb 72, MEKK2 WT-MEK5 150 | MEKK2wt confirm 239 | MEKK2mut confirm 126 | MEKK3 confirm inactive | Casp3 counter inactive | UBC13 confirm 65
COC(=O)[C@H](Cc1ccccc1)NC(=O)O[C@@H]1C(=O)c2cc(OC)ccc2O[C@H]1c1ccc(OC)c(Br)c1	none
Cc1cc(Oc2ccc(=O)[nH]n2)nc(Cl)n1	none
Cc1c(C(=O)OCC(=O)Nc2c(C)n(C)n(-c3ccccc3)c2=O)oc2ccccc12	none
NC(N)=N/N=C/c1ccc(OCc2ccccc2)cc1	UBC13 polyUb 50, MEKK2 WT-MEK5 162[inhibitor] | MEKK2wt confirm inactive | MEKK2mut confirm inactive | MEKK3 confirm inactive | Casp3 counter inactive | UBC13 confirm 53
COC(=O)C1=C(C)N(CC2CC2)C(=NCc2cccc(Cl)c2)N[C@H]1c1ccccc1	MEKK2 mut-MEK5 26, UBC13 polyUb 54 | MEKK2wt confirm inactive | MEKK2mut confirm inactive | MEKK3 confirm inactive | Casp3 counter inactive | UBC13 confirm inactive
Cc1nnc(-n2ncc(C#N)c2N)c2nn(-c3cccc(Cl)c3)c(C)c12	none
Cc1ccc(Cl)cc1N1CCN(c2cccc[n+]2C)CC1	none
Cc1ccc(NC(=O)CN(C)C(=O)COC(=O)[C@@H](NC(=O)c2ccccc2F)C(C)C)cc1	none (no result: MEKK2 mut-MEK5, MEKK3 PB1 HTS, Rce1 inh, MEKK2 WT-MEK5)
COc1ccc(-c2nn(-c3ccccc3)cc2/C=N/N=C(N)N)cc1OC	UBC13 polyUb 51, MEKK2 WT-MEK5 148 | MEKK2wt confirm inactive | MEKK2mut confirm inactive | MEKK3 confirm inactive | Casp3 counter inactive | UBC13 confirm 67
CC(C)C(=O)N1N=C(c2ccc(NS(C)(=O)=O)cc2)CC1c1cccs1 (stereo unspecified)	none
COC(=O)C1=C(C)N(Cc2ccccc2)C(=NCc2ccccc2)N[C@H]1c1cccc(F)c1	MEKK2 mut-MEK5 35, UBC13 polyUb 67, MEKK2 WT-MEK5 137 | MEKK2wt confirm inactive | MEKK2mut confirm inactive | MEKK3 confirm inactive | Casp3 counter inactive | UBC13 confirm inactive
CCc1ccc(-c2cc(C(=O)NCc3ccccn3)c3ccccc3n2)cc1	none
CN(C)CCCNc1cc(C(C)(C)C)nc2c(-c3ccccc3)cnn12	UBC13 polyUb 66, MEKK2 WT-MEK5 156 | MEKK2wt confirm inactive | MEKK2mut confirm inactive | MEKK3 confirm inactive | Casp3 counter inactive | UBC13 confirm inactive
CCNC(=O)COc1cccc(C(=O)NCc2ccccc2)c1	none
O=C(Nc1ccnn1C1CCN(Cc2cc(Cl)ccc2O)CC1)C1CC1	none
CC(C)(C)c1ccc(C(O)CCCN2CCC(C(O)(c3ccccc3)c3ccccc3)CC2)cc1 (stereo unspecified)	MEKK2 mut-MEK5 24, UBC13 polyUb 67, MEKK2 WT-MEK5 212 | MEKK2wt confirm inactive | MEKK2mut confirm inactive | MEKK3 confirm inactive | Casp3 counter inactive | UBC13 confirm 56
COCCN(CC(=O)NCc1ccc(F)cc1)C(=O)CCC(=O)Nc1nccs1	none
NCCCC[C@@H]1NC(=O)c2cc([N+](=O)[O-])cc(F)c2NCCCC[C@@H](C(N)=O)NC(=O)CNC1=O	UBC13 polyUb 85, MEKK2 WT-MEK5 135 | MEKK2wt confirm inactive | MEKK2mut confirm inactive | MEKK3 confirm inactive | Casp3 counter inactive | UBC13 confirm 77
CC(=O)c1ccccc1NC(=O)COC(=O)Cc1cccc(C(F)(F)F)c1	none (no result: MEKK2 mut-MEK5, MEKK3 PB1 HTS, Rce1 inh, MEKK2 WT-MEK5)
CN(CC(=O)Nc1ccc(F)c(F)c1F)C(=O)C1=NN(c2ccccc2)C(=O)CC1	none (no result: MEKK2 mut-MEK5, MEKK3 PB1 HTS, Rce1 inh, MEKK2 WT-MEK5)
NC(N)=N/N=C/c1ccc(OCc2ccc(Cl)cc2)cc1	MEKK2 mut-MEK5 29, UBC13 polyUb 102, MEKK2 WT-MEK5 183 | MEKK2wt confirm inactive | MEKK2mut confirm inactive | MEKK3 confirm inactive | Casp3 counter inactive | UBC13 confirm 120
CCN1CCN(Cc2ccc(NC(=O)c3cc(NC(=O)c4cncc(-c5ccc(C#N)cc5)c4)cc(OC)c3)cc2C(F)(F)F)CC1	MEKK2 mut-MEK5 131, UBC13 polyUb 118, MEKK2 WT-MEK5 189 | MEKK2wt confirm inactive | MEKK2mut confirm inactive | MEKK3 confirm 38 | Casp3 counter inactive | UBC13 confirm 126
CCN(CC)CCOc1ccc(/C(=C(/Cl)c2ccccc2)c2ccccc2)cc1	MEKK2 mut-MEK5 26, UBC13 polyUb 73, MEKK2 WT-MEK5 179 | MEKK2wt confirm inactive | MEKK2mut confirm inactive | MEKK3 confirm inactive | Casp3 counter inactive | UBC13 confirm 56
CC(C)(C)c1cc(NCCCn2ccnc2)n2ncc(-c3ccc(Cl)cc3)c2n1	MEKK2 mut-MEK5 37, UBC13 polyUb 52, MEKK2 WT-MEK5 157 | MEKK2wt confirm inactive | MEKK2mut confirm inactive | MEKK3 confirm inactive | Casp3 counter inactive | UBC13 confirm 77
O=C(CCNC(=O)Cn1ccc2ccccc2c1=O)NCCc1ccccc1Cl	none
Cc1c(NC(=O)c2ccc(NC(=O)C3CC3)cc2)cccc1C(=O)O	none
CC/C(=C(\c1ccc(O)cc1)c1ccc(OCCN(C)C)cc1)c1ccccc1	UBC13 polyUb 79, MEKK2 WT-MEK5 180 | MEKK2wt confirm inactive | MEKK2mut confirm inactive | MEKK3 confirm inactive | Casp3 counter inactive | UBC13 confirm 55
CS(=O)(=O)Nc1ccc(C2=NN(C(=O)c3ccco3)C(c3ccccc3)C2)cc1 (stereo unspecified)	none
